These results are taken from PubChem BioAssay (NCI).

The panel holds about 83,000 compounds, 20% with a hit somewhere; the sample as a whole holds those more often.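 Each cell line was grown in a 96-well plate and treated with one concentration of compound for 48 hours. Values below 10 were considered active.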 Values without a mark were called inactive. Calls of active or inactive are those of the source.

Experiment in all cases: NCI-60 one-dose screen, 48 h (100 = growth as untreated, 0 = no growth, -100 = all killed)
Conditions in all cases: 10 µM unless noted

In assay [1] the test system is NCI-H23 lung.
Assay [2] relates to NCI-H226 lung.
Assay [3] deals with NCI-H322M lung.
Assay [4] relates to HOP-62 NSCLC.
The test system of assay [5] is NCI-H460 lung.
Assay [6] deals with HOP-92 NSCLC.
Assay [7] deals with NCI-H522 lung.
In assay [8] the test system is A549/ATCC NSCLC.
Assay [9] deals with 786-0 renal.
Assay [10] concerns COLO 205 colon.

In the case of `COc1ccc(-c2nnc3n(C)c(=O)c4ccccc4n23)cc1N`, the growth in assay [1] is 46.6%; in assay [2], 70.1%; in [3], 39.5%; in [4], 23.3%; in assay [5], 13.6%; in [6], 49.9%. In addition, the growth in assay [7] is 18.8%; in [8], 28.6%; in assay [9] it was 23%; in [10] it was -22.2% (active).

Take `CN(C)CCNc1nc2c3cc(Cl)ccc3nn2c2ccccc12`: the growth in assay [1] was 45.5%; in [2] it was 61.1%; in assay [3], 40.2%; in assay [4] it was 43.9%; in [5], 15.8%; in [6], 36.8%. In addition, the growth in assay [7] was 67%; in assay [8], 31.5%; in assay [9] it was 38.1%; in assay [10], 26.3%.

On to `C=C(C)[C@@H]1CC[C@]2(C(=O)N3CCN(C)CC3)CC[C@]3(C)[C@H](CC[C@@H]4[C@@]5(C)CC(=C/c6ccncc6)/C(=N/O)C(C)(C)[C@@H]5CC[C@]43C)[C@@H]12`, for which the growth was 78.1% in assay [1]; 88.4% in assay [2]; 75.1% in [3]; 96.8% in [4]; 69.5% in assay [5]; 56.7% in assay [6]. The growth in [7] is 69%; in assay [8] it was 73.9%; in [9] it was 74.6%; in [10], 80.8%.

As to `CCCC(O)Cn1ncc(C(=O)OCC)c1NC(=O)NCc1ccccc1F` (stereo not given), the growth in assay [1] is 81.1%; in [2], 96.8%; in [3], 95.6%; in [4], 105%; in [5] it was 97.8%; in assay [6], 92.1%. Also, the growth is 57% in assay [7], 82.4% in [8], 95.6% in assay [9] and 116% in [10].

For `O=C(CN1C(=O)CCC1=O)Nc1ncc(Cc2ccc(F)cc2)s1`, the growth in assay [1] was 98.6%; in assay [2], 95.9%; in assay [3], 102%; in assay [4], 105%; in assay [5], 106%; in assay [6] it was 99.9%. In addition, the growth was 99% in assay [7], 108% in [8], 101% in assay [9] and 113% in assay [10].

For the compound `O=C(/C=C/c1ccccc1)c1cccc(OCCCOc2cccc(C(=O)/C=C/c3ccccc3)c2)c1`, the growth in assay [1] is 95.5%; in assay [2], 108%; in assay [3], 105%; in [4] it was 116%; in [5], 101%; in assay [6] it was 101%. Moreover, the growth was 90.3% in assay [7], 87.2% in assay [8], 92.9% in [9] and 94.1% in assay [10].

Regarding `O=C(O)[C@@H]1c2ccccc2-c2ccccc2[C@H]1C(=O)O`, the growth was 91.4% in assay [1]; 97.8% in assay [2]; 99.2% in [3]; 90.8% in assay [4]; 109% in [5]; 61.5% in [6]. Moreover, the growth was 91% in [7], 102% in assay [8], 88.8% in [9] and 106% in [10].

For `Cc1nn(-c2ccccc2)c(Oc2ccccn2)c1-c1nc2ccccc2s1`, the growth in assay [1] was 87.7%; in assay [2], 93.8%; in assay [3], 93.3%; in assay [4], 112%; in assay [5] it was 106%; in [6], 80.9%. The growth in [7] is 82.2%; in [8], 92.9%; in assay [9], 104%; in [10], 110%.

With `O=C1/C(=C/c2ccccc2Br)COc2ccc(O)c(O)c21`, the growth in assay [1] is 46.5%; in assay [2], 86.3%; in assay [3] it was 33.3%; in assay [4] it was -5.9% (active); in assay [5] it was 14.3%; in assay [6], 36.9%. For the same compound, the growth in assay [7] was -45.2% (active); in [8], 35.1%; in assay [9], -41.6% (active); in assay [10] it was 82.2%.

In the case of `CC(=O)OCc1nc(C#N)c(N(C)C)o1`, the growth in assay [1] was 102%; in assay [2], 97.3%; in assay [3], 99.8%; in assay [4], 91.4%; in assay [5], 103%; in assay [6], 83%. The growth in assay [7] is 90.3%; in [8], 92.5%; in [9], 95%; in [10], 105%.

In the case of `C=C1C(=O)O[C@H]2[C@H]1CC/C(COC(=O)CCSCCC(=O)OC/C1=C/CC[C@@]3(C)O[C@H]3[C@H]3OC(=O)C(=C)[C@@H]3CC1)=C\CC[C@@]1(C)O[C@@H]21`, the growth in assay [1] is 9.21% (active); in [2], -39.5% (active); in assay [3] it was 80.5%; in [4], 86.9%; in assay [5], 9.87% (active); in assay [6] it was -50.2% (active). In addition, the growth in assay [7] is -75.8% (active); in [8] it was 71.1%; in assay [9], -21.9% (active); in [10], -72.3% (active).
